# In PubChem BioAssay AID743363 (Broad Institute, 2014):
# The source made the active and inactive calls. No rule for the calls is given here.
# Experiment: interference with FL-DTB/streptavidin displacement signal, dose response, counter-screen, biochemical, dry powder samples (AID 743363)
# Conditions: FL-DTB/streptavidin fluorescence displacement counter-screen, BioD coupled; series mostly up to 10 µM
row,SMILES,outcome
1,COc1ccccc1C(=O)N1CCN(c2ccc(C(C)=O)cc2)CC1,inactive
2,CC(=O)c1ccc(N2CCN(C(=O)c3ccc(Cl)c(Cl)c3)CC2)cc1,inactive
3,CC(=O)c1ccc(N2CCN(C(=O)c3ccc4snnc4c3)CC2)cc1,inactive
4,COc1ccc(C(=O)N2CCN(c3ccc(C(C)=O)cc3)CC2)cc1OC,inactive
5,CNC(=O)c1ccc(N2CCN(C(=O)c3ccc4c(c3)OCO4)CC2)cc1,inactive
6,CN1c2ccc(-c3ccc(F)cc3)cc2[C@H]2[C@H](CCN2C(=O)Cc2cccnc2)[C@H]1CO,inactive
7,CN1c2ccc(-c3cccc(F)c3)cc2[C@H]2[C@H](CCN2C(=O)CCCCCCC(=O)O)[C@H]1CO,inactive
8,CN1c2ccc(-c3ccc(F)cc3)cc2[C@H]2[C@H](CCN2C(=O)Cc2ccccn2)[C@H]1CO,inactive
9,CC(=O)c1ccc(N2CCN(C(=O)c3ccccc3Cl)CC2)cc1,inactive
10,O=C(c1ccc2c(c1)OCO2)N1CCN(c2ccc(OC(F)(F)F)cc2)CC1,inactive
11,CCCNC(=O)N1CC[C@@H]2[C@@H](CO)N(C)c3ccc(-c4ccc(F)cc4)cc3[C@@H]21,inactive
12,CC(=O)c1ccc(N2CCN(C(=O)c3ccc4c(c3)OC(F)(F)O4)CC2)cc1,inactive
13,CC(=O)c1ccc(N2CCN(C(=O)c3ccccc3F)CC2)cc1,inactive
14,CC(=O)c1ccc(N2CCN(C(=O)c3ccc4c(c3C)OCO4)CC2)cc1,inactive
15,CC(=O)c1ccc(N2CCN(C(=O)c3ccc4c(c3)OCO4)CC2)cc1,inactive
16,CC(=O)c1ccc(N2CCN(S(=O)(=O)c3ccc4c(c3)OCO4)CC2)cc1,inactive
17,CCCCCCCC(=O)N1CC[C@@H]2[C@@H](CO)N(C)c3ccc(-c4cccc(F)c4)cc3[C@@H]21,inactive
18,CCC(=O)N1CC[C@@H]2[C@@H](CO)N(C)c3ccc(-c4ccc(F)cc4)cc3[C@@H]21,inactive
19,O=C(c1ccc2c(c1)OCO2)N1CCN(c2ccc(S(=O)(=O)C(F)F)cc2)CC1,inactive
20,CC(C)NC(=O)N1CC[C@@H]2[C@@H](CO)N(C)c3ccc(-c4ccc(F)cc4)cc3[C@@H]21,inactive
21,CN1c2ccc(-c3cccc(F)c3)cc2[C@H]2[C@H](CCN2C(=O)c2ccc3c(c2)OCO3)[C@@H]1CO,inactive
22,CC(=O)c1ccc(N2CCN(C(=O)c3cc4c(cc3C)OCO4)CC2)cc1,inactive
23,CC(=O)c1ccc(N2CCN(C(=O)c3cc(Cl)c4c(c3)OCO4)CC2)cc1,inactive
24,CN1c2ccc(-c3cccc(F)c3)cc2[C@@H]2[C@@H](CCN2C(=O)c2ccc3c(c2)OCO3)[C@H]1CO,inactive
25,O=C(c1ccc2c(c1)OCO2)N1CCN(c2ccc(S(=O)(=O)C(F)(F)F)cc2)CC1,inactive
26,CC(=O)c1ccc(N2CCN(C(=O)c3cccc4c3OCO4)CC2)cc1,inactive
27,COc1cccc(NC(=O)N2CC[C@@H]3[C@@H](CO)N(C)c4ccc(-c5cccc(F)c5)cc4[C@@H]32)c1,inactive
28,COc1ccc(NC(=O)N2CC[C@@H]3[C@@H](CO)N(C)c4ccc(-c5cccc(F)c5)cc4[C@@H]32)cc1,inactive
29,CN1c2ccc(-c3cccc(F)c3)cc2[C@@H]2[C@@H](CCN2C(=O)c2ccc3c(c2)OCO3)[C@@H]1CO,inactive
30,COC(=O)c1ccc(N2CCN(C(=O)c3ccc4c(c3)OCO4)CC2)cc1,inactive
